Key:
Assay in all cases: log2 ratio of Biotin-Ahx-Ub-VS probe labelling (fragment/DMSO); higher = less target engagement (more negative = stronger competition), active = hit call of the paper (q ≤ 0.05, log2 ratio ≤ -1)
Settings in all cases: compound concentration: 200 uM; treatment time: 3 h
OTUD6B = target: T1, OTUD6B (UniProt Q8N6M0)
T1 sequence (whole entry): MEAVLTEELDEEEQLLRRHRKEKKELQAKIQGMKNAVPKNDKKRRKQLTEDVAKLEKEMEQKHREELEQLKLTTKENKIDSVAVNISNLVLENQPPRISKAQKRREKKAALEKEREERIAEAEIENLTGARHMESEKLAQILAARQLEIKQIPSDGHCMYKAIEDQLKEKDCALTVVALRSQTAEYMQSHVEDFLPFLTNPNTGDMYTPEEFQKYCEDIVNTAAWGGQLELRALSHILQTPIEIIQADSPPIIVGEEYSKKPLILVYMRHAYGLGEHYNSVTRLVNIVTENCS
Method in brief: (§1)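 The table lists average log2 ratios of fragment over vehicle, from an unpaired t-test on global-median-normalised Spectronaut label-free quantities. Proteins with ≥2 unique peptides were used. Samples were HEK293T lysate (495 µg) treated in triplicate with fragment at 200 µM or vehicle for 3 h, then with Biotin-Ahx-Ub-VS (0.5 µM final) for 1 h, with labelled DUBs NeutrAvidin-enriched and run by diaPASEF LC-MS/MS.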

OTUD7B = target: T2, OTUD7B (UniProt Q6GQQ9)
T2 sequence (whole entry): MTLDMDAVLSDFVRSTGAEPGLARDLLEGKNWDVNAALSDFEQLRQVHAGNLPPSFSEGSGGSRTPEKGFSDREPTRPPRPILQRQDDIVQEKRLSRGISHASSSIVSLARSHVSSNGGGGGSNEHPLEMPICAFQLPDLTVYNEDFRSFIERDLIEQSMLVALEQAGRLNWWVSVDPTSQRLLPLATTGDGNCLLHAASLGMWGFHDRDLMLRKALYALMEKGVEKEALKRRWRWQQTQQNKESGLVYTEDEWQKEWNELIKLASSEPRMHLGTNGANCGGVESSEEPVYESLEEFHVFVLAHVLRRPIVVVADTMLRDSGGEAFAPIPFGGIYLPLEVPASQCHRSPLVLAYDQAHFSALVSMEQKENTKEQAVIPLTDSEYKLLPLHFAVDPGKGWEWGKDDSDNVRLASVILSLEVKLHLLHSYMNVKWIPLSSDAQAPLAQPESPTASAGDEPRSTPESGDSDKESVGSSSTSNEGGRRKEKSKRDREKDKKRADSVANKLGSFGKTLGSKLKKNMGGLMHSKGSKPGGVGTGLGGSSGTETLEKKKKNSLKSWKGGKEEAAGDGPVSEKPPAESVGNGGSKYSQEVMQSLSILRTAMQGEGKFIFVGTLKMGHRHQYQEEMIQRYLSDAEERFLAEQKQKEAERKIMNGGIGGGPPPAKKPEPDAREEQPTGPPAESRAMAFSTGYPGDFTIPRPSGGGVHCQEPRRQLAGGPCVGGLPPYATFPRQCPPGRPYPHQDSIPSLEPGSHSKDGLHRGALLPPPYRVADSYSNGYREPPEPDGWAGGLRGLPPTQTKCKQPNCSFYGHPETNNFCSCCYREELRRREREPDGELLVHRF
Method in brief: as §1

PRPF8 = PRPF8 (UniProt Q6P2Q9)
Method in brief: as §1

PSMD7 = target: T3, PSMD7 (UniProt P51665)
T3 sequence (whole entry): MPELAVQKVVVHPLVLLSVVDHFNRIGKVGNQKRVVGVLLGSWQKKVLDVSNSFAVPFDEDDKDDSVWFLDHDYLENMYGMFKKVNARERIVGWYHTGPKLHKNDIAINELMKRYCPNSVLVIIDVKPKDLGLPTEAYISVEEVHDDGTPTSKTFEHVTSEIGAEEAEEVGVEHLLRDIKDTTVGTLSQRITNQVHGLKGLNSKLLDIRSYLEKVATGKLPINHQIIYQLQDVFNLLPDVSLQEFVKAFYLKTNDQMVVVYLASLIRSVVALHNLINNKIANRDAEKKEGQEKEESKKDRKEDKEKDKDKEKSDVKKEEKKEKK
Method in brief: as §1

UCHL1 = UCHL1 (UniProt P09936)
UCHL1, sequence (P09936 whole entry, looked up): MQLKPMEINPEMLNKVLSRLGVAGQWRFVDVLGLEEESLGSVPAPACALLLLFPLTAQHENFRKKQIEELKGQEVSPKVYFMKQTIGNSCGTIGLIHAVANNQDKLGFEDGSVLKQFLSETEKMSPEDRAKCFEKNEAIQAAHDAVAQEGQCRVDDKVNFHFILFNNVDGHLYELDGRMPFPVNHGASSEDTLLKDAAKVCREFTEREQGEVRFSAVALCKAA
Method in brief: as §1

UCHL3 = target: T4, UCHL3 (UniProt P15374)
T4 sequence (whole entry): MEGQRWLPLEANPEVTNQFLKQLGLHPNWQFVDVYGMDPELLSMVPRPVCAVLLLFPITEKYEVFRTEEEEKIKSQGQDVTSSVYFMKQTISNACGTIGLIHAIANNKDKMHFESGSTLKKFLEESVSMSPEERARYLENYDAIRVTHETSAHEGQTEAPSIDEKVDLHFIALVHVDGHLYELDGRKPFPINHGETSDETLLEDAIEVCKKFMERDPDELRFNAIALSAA
Method in brief: as §1

UCHL5 = target: T5, UCHL5 (UniProt Q9Y5K5)
T5 sequence (whole entry): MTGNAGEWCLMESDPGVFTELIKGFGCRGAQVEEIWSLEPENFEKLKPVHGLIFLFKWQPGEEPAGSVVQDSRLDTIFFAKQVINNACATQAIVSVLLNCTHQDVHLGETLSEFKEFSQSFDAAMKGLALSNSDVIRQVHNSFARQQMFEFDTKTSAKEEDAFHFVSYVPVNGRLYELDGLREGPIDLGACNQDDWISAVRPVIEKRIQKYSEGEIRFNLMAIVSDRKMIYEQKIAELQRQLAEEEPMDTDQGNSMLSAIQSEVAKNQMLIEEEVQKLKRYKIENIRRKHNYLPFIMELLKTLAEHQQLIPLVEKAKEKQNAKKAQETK
Method in brief: as §1

USP10 = USP10 (UniProt Q14694)
USP10, sequence (Q14694 whole entry): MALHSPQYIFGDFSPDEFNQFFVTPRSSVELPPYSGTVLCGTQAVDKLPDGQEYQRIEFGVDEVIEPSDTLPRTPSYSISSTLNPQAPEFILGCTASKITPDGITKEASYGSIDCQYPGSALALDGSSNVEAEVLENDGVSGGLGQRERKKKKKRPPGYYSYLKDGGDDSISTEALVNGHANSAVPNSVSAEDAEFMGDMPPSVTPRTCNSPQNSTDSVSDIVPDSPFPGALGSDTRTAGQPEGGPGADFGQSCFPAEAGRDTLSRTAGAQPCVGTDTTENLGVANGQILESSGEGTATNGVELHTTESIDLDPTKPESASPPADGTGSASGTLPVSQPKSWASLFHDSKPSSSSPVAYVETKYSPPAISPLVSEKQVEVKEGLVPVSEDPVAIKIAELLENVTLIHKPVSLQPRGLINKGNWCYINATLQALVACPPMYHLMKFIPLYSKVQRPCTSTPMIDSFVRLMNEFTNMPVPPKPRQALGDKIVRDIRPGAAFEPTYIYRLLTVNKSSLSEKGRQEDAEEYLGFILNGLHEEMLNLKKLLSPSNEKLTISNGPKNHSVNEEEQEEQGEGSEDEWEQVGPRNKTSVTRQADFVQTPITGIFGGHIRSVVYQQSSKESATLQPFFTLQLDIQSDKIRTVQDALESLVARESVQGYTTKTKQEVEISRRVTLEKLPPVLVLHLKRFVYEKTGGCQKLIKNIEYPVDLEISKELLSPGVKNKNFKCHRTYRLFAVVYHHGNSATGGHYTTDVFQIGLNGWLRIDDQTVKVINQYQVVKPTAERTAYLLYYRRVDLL
Method in brief: as §1

USP15 = target: T6, USP15 (UniProt Q9Y4E8)
T6 sequence (whole entry): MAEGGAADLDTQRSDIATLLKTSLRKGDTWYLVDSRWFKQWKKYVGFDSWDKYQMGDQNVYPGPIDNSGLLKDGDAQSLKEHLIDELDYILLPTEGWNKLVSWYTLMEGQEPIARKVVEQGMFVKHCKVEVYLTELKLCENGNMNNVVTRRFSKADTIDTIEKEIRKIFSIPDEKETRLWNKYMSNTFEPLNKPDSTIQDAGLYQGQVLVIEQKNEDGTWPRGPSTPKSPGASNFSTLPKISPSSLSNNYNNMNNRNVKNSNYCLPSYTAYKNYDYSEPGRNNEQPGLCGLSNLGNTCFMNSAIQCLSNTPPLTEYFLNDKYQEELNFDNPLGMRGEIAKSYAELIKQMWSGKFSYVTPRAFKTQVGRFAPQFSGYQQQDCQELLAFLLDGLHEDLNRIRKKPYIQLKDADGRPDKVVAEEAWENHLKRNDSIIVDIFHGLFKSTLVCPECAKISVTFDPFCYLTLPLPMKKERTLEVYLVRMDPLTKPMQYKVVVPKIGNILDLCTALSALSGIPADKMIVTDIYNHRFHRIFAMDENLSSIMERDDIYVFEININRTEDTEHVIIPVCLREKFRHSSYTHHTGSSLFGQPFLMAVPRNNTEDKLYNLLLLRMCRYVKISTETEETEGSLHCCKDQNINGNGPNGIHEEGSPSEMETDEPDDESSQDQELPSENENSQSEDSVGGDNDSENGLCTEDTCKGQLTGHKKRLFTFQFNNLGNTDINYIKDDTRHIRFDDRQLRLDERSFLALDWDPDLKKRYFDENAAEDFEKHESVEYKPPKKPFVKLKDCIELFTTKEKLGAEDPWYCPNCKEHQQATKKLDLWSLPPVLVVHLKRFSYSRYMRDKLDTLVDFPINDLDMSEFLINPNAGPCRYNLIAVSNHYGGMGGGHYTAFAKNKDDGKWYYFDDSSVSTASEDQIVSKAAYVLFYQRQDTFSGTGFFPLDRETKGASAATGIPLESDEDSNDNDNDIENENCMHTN
Method in brief: as §1

USP16 = USP16 (UniProt Q9Y5T5)
USP16, sequence (Q9Y5T5 whole entry, looked up): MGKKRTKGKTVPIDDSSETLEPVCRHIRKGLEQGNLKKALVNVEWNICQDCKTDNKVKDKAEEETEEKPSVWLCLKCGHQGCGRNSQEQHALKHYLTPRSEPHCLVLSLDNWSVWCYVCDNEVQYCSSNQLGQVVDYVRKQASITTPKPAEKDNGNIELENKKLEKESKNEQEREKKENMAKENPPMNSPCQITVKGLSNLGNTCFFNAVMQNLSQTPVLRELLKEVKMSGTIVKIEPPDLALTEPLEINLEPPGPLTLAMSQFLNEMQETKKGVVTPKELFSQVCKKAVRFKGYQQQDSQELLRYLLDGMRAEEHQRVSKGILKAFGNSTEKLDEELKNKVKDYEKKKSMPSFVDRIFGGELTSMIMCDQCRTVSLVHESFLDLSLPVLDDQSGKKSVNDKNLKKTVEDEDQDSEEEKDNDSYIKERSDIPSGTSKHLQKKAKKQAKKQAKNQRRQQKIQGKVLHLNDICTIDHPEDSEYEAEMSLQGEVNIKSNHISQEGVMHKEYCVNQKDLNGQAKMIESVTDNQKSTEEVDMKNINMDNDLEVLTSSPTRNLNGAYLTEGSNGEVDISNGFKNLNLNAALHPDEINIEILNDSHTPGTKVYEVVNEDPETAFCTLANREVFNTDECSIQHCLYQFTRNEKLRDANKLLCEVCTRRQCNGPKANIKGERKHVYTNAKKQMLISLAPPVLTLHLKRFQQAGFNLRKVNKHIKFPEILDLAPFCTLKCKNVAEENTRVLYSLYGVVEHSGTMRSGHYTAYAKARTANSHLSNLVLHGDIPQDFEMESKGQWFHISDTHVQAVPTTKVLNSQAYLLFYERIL
Method in brief: as §1

Measured: log2 ratio of Biotin-Ahx-Ub-VS probe labelling

Cc1ccc(CNC(=O)CCl)nc1C.Cl
inactive: OTUD6B 0.146 | OTUD7B -0.314 | PRPF8 0.14 | PSMD7 -0.305 | UCHL3 0.499 | UCHL5 -0.0227 | USP10 -0.0933 | USP15 0.144 | USP16 0.174
active: UCHL1 -1.07
